Measured values taken from PubChem BioAssay (EPA / NIEHS).
Values joined by “and” are separate entries in the source; they are usually repeats but may differ in a detail not shown here. Equal values may be shown once. Inconclusive results are not listed. Active and inactive are the calls of the source. How the source made its calls: active means hit-call score of the fitted dose curve at least 0.9, where 1 is the maximum; inconclusive means response in the unintended direction; inactive means score below 0.9.

What follows are molecules tested against human Insulin Receptor (InsR), INSR (gene 3643) (UniProt P06213) (assay: NVS_ENZ_hInsR: NovaScreen (NVS) Enzymatic Assay for human Insulin Receptor (InsR) (AID 2283168)).
Sequence of human Insulin Receptor (InsR), INSR (gene 3643) (P06213 whole entry, looked up): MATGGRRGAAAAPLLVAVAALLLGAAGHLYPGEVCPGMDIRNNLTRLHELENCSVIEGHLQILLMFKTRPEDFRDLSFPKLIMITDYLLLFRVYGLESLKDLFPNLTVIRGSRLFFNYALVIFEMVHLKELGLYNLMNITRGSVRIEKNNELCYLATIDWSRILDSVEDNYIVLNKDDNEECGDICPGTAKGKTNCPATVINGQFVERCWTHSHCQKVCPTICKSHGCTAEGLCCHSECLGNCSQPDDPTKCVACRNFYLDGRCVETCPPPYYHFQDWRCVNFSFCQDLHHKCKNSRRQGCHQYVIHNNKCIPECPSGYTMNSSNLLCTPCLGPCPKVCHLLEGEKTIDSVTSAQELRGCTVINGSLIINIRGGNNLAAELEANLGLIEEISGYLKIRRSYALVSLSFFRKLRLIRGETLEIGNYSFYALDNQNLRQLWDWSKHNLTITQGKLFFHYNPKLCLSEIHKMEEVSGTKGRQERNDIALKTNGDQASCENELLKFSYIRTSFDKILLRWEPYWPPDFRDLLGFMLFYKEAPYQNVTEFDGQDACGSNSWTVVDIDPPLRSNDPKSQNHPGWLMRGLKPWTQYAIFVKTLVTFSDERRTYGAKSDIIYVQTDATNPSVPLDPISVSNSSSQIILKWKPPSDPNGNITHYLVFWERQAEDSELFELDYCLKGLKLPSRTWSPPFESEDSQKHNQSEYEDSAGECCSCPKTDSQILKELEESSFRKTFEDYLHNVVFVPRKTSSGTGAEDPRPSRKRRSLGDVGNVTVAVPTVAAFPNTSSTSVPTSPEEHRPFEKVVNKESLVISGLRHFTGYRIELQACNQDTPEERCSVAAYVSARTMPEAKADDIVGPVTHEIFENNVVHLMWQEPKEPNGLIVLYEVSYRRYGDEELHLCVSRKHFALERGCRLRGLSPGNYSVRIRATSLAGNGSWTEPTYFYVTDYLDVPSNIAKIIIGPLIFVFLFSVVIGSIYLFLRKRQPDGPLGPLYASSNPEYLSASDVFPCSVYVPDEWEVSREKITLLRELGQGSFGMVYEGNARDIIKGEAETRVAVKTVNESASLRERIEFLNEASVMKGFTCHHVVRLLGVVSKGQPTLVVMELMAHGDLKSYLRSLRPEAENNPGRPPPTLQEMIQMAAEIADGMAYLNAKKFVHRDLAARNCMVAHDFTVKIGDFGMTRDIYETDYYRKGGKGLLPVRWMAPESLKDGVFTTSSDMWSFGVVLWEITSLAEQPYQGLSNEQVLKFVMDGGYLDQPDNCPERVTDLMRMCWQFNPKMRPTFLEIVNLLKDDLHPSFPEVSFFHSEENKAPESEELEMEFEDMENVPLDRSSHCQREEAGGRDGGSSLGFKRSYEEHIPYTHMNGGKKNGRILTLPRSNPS
Outline: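 Cell-free enzyme assay read 1 h post-dose by fluorescence after substrate/product mobility-shift separation. Duplicate 25 uM primary screen, then singleton concentration-response up to 50 uM for compounds passing threshold; loss of signal vs DMSO.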
With `O=S(=O)(O)C(F)(F)C(F)(F)C(F)(F)C(F)(F)C(F)(F)C(F)(F)C(F)(F)C(F)(F)F` the AC50 was 11.7 µM (active). `COC(=O)c1ccccc1CS(=O)(=O)NC(=O)Nc1nc(OC)cc(OC)n1` was tested, and the outcome was “inactive”. With `O=C(O)C(F)(F)C(F)(F)C(F)(F)C(F)(F)C(F)(F)C(F)(F)C(F)(F)F` the outcome was “inactive”.

Each molecule was assayed against human Janus Kinase 2 (Jak2), JAK2 (gene 3717) (UniProt O60674) (assay: NVS_ENZ_hJak2: NovaScreen (NVS) Enzymatic Assay for human Janus Kinase 2 (Jak2) (AID 2283169)).
Sequence of human Janus Kinase 2 (Jak2), JAK2 (gene 3717) (O60674 whole entry, looked up): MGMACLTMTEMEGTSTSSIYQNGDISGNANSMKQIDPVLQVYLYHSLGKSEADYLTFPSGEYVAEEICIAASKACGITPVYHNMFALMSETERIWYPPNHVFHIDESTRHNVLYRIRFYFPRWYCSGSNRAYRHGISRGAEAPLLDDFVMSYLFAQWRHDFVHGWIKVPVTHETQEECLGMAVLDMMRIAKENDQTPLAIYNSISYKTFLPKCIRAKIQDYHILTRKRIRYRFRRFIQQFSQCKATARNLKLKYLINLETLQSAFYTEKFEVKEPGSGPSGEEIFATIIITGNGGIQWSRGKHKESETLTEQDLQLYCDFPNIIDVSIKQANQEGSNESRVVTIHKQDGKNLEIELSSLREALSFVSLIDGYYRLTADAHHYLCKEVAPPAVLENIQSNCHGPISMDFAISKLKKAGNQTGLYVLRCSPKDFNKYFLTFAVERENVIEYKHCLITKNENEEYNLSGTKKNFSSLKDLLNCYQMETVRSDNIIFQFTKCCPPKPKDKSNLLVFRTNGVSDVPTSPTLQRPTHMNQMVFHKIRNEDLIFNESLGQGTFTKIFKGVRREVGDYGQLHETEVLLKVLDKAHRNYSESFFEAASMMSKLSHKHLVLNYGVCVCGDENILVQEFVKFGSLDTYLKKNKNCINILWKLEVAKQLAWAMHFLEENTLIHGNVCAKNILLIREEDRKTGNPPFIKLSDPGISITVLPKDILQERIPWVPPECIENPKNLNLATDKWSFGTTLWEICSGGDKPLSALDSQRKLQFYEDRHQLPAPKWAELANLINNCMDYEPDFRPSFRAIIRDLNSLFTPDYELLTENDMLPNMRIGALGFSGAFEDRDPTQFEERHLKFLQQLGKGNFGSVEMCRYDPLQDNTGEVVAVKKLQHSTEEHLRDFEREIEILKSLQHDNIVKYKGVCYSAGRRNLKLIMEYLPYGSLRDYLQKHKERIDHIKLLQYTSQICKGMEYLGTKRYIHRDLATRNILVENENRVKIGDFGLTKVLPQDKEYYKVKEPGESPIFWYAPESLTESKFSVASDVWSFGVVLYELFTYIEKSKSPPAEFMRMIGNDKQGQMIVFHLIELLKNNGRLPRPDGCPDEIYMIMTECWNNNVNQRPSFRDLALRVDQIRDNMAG
Outline: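 Single-point duplicate screen at 25 uM, with hits run in concentration series to a 50 uM top dose. Substrate-product separation by mobility shift with fluorescence detection, 1 h post-dosing; DMSO baseline.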
`COC(=O)c1ccccc1CS(=O)(=O)NC(=O)Nc1nc(OC)cc(OC)n1` was tested, and the outcome was “inactive”. In the case of `CC(C)(C)C(O)C(Oc1ccc(Cl)cc1)n1cncn1` (configuration not stated), the outcome was “inactive”. For `CC[C@H](C)[C@H]1O[C@]2(C=C[C@@H]1C)C[C@@H]1C[C@@H](C/C=C(\C)[C@@H](O[C@H]3C[C@H](OC)[C@@H](O[C@H]4C[C@H](OC)[C@@H](O)[C@H](C)O4)[C@H](C)O3)[C@@H](C)/C=C/C=C3\CO[C@@H]4[C@H](O)C(C)=C[C@@H](C(=O)O1)[C@]34O)O2` (tested in a mixture with another compound), the AC50 was 13.8 µM (active). For `Oc1cc(Cl)ccc1Oc1ccc(Cl)cc1Cl`, the outcome was “inactive”.

These molecules were tested against human Mitogen-Activated Protein Kinase 1 (MAPK 1), MAPK1 (gene 5594) (UniProt P28482) (assay: NVS_ENZ_hMAPK1: NovaScreen (NVS) Enzymatic Assay for human Mitogen-Activated Protein Kinase 1 (MAPK 1) (AID 2283175)).
Sequence of human Mitogen-Activated Protein Kinase 1 (MAPK 1), MAPK1 (gene 5594) (P28482 whole entry, looked up): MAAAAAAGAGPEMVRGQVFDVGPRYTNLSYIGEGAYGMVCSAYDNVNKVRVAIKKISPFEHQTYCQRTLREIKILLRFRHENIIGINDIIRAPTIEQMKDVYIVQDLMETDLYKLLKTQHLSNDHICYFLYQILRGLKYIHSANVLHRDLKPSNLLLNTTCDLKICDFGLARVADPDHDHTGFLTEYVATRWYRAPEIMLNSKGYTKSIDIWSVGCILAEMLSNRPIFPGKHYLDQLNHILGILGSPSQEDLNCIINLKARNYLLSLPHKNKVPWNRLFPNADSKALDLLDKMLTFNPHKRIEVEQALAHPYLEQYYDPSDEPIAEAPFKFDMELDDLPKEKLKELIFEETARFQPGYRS
Protocol: (§1) NVS_ENZ_hMAPK1 is a biochemical, single-readout assay that uses extracted gene-proteins in a cell-free assay. Measurements were taken 1 hour after chemical dosing in a 384-well plate.NVS_ENZ_hMAPK1 is one of one assay component(s) measured or calculated from the NVS_ENZ_hMAPK1 assay. It is designed to make measurements of enzyme activity, a form of enzyme reporter, as detected with fluorescence intensity signals by Fluorescence and electrophoretic mobility shift technology.Data from the assay component NVS_ENZ_hMAPK1 was analyzed into 1 assay endpoint. This assay endpoint, NVS_ENZ_hMAPK1, was analyzed in the positive analysis fitting direction relative to DMSO as the negative control and baseline of activity. Using a type of enzyme reporter, loss-of-signal activity can be used to understand changes in the enzymatic activity as they relate to the gene MAPK1. Furthermore, this assay endpoint can be referred to as a primary readout, because this assay has produced multiple assay endpoints where this one serves a enzymatic activity function. To generalize the intended target to other relatable targets, this assay endpoint is annotated to the kinase intended target family, where the subfamily is serine/threonine kinase.
(§2) Binding assays used specific radioligands (tritiated, iodinated) with non-radioactive competitive displacement ligands in agonist or antagonist protocols (as indicated) and various reference compounds and inhibitors to titrate specific binding to receptors and transporters. Most enzyme assays (CYPs, kinases, phosphatases, proteases, HDACs) used recombinant protein and specific substrates (fluorescence mostly, some colorimetric and radioactive) and inhibitors, followed by a biochemical separation of substrate and product. All assays for the biochemical HTS were initially run in duplicate at a single concentration (10 uM for CYP450 assays and 25 uM for all others). Assay-chemical combinations meeting a pre-defined threshold (e.g., 30% inhibition and other criteria defined below) were then run in singleton concentration-response format with maximum concentration of 20 uM for CYPs and 50 uM for all others. Each assay was run with positive and negative controls, and concurrent controls on every plate. The follow-up (secondary) screen tested active chemical-pairs in concentration series, as well as a few additional assays not tested in the primary screen, some selected negative inactives, and several cases re-run in the concentration series for confirmatory purposes.
`O=S(=O)(O)C(F)(F)C(F)(F)C(F)(F)C(F)(F)C(F)(F)C(F)(F)C(F)(F)C(F)(F)F` was tested, and the AC50 was 34.9 µM (active) and 41 µM (active). With `COC(=O)c1ccccc1S(=O)(=O)NC(=O)N(C)c1nc(C)nc(OC)n1` the outcome was “inactive”. `CC(C)(C)C(O)/C(=C\c1ccc(Cl)cc1Cl)n1cncn1` (configuration not stated) was tested, and the outcome was “inactive”. `Oc1cc(Cl)ccc1Oc1ccc(Cl)cc1Cl` was tested, and the outcome was “inactive”.

What follows are molecules tested against Mitogen-activated protein kinase 3 (Homo sapiens) (UniProt P27361) (assay: NVS_ENZ_hMAPK3: NovaScreen (NVS) Enzymatic Assay for human Mitogen-Activated Protein Kinase 3 (MAPK 3) (AID 2283177)).
Sequence of Mitogen-activated protein kinase 3 (Homo sapiens) (P27361 whole entry, looked up): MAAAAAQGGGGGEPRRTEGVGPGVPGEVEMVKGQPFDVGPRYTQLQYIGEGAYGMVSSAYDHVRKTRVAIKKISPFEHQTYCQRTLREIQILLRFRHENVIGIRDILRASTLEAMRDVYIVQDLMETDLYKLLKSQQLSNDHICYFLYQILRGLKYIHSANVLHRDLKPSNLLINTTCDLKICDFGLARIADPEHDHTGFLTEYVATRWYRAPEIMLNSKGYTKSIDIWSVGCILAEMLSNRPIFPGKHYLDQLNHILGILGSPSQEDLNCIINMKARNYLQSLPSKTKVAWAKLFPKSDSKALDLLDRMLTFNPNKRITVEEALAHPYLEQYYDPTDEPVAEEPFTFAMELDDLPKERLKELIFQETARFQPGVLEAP
Outline: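 Chemicals were first tested in duplicate at 25 uM, with hits re-run as concentration series (max 50 uM). Recombinant enzyme activity, measured 1 h post-dose in a cell-free format, was read by fluorescence/mobility shift relative to DMSO.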
With `O=S(=O)(O)C(F)(F)C(F)(F)C(F)(F)C(F)(F)C(F)(F)C(F)(F)C(F)(F)C(F)(F)F` the AC50 was 32.7 µM (active). In the case of `COC(=O)c1ccccc1S(=O)(=O)NC(=O)N(C)c1nc(C)nc(OC)n1`, the outcome was “inactive”. With `O=[N+]([O-])/N=C1\NCCN1Cc1ccc(Cl)nc1` the outcome was “inactive”. `N#Cc1c(Cl)c(Cl)c(Cl)c(C#N)c1Cl` was tested, and the outcome was “inactive”. In the case of `Oc1cc(Cl)ccc1Oc1ccc(Cl)cc1Cl`, the outcome was “inactive”.

What follows are molecules tested against human MAP Kinase-Activated Protein Kinase 2 (MAPKAPK2), MAPKAPK2 (gene 9261) (UniProt P49137) (assay: NVS_ENZ_hMAPKAPK2: NovaScreen (NVS) Enzymatic Assay for human MAP Kinase-Activated Protein Kinase 2 (MAPKAPK2) (AID 2283178)).
Sequence of human MAP Kinase-Activated Protein Kinase 2 (MAPKAPK2), MAPKAPK2 (gene 9261) (P49137 whole entry, looked up): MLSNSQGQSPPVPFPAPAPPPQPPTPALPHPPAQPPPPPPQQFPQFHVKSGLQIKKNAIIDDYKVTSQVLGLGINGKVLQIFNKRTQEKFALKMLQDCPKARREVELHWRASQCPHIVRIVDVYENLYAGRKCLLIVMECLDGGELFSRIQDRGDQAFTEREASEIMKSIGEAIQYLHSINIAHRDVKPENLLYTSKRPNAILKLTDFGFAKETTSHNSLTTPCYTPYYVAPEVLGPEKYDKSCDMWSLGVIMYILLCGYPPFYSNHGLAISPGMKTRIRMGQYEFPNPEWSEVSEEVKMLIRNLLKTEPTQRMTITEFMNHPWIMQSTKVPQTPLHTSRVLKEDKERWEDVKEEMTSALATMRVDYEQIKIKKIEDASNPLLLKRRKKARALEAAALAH
Protocol: as §1, with “NVS_ENZ_hMAPKAPK2” for “NVS_ENZ_hMAPK1”, “plate.NVS_ENZ_hMAPKAPK2” for “plate.NVS_ENZ_hMAPK1”, “NVS_ENZ_hMAPKAPK2,” for “NVS_ENZ_hMAPK1,”, “MAPKAPK2.” for “MAPK1.”
as §2
For `O=S(=O)(O)C(F)(F)C(F)(F)C(F)(F)C(F)(F)C(F)(F)C(F)(F)C(F)(F)C(F)(F)F`, the outcome was “inactive”. `O=C(O)C(F)(F)C(F)(F)C(F)(F)C(F)(F)C(F)(F)C(F)(F)C(F)(F)F` was tested, and the outcome was “inactive”. In the case of `COC(=O)c1ccccc1S(=O)(=O)NC(=O)N(C)c1nc(C)nc(OC)n1`, the AC50 was 9.14 µM (active). `Cc1cc(C)nc(NC(=O)NS(=O)(=O)c2ccccc2C(=O)OC2COC2)n1` was tested, and the AC50 was 18.6 µM (active). In the case of `Oc1ccc(Cl)cc1Cc1ccccc1`, the outcome was “inactive”.

These molecules were tested against Collagenase 3 (Homo sapiens) (UniProt P45452) (assay: NVS_ENZ_hMMP13: NovaScreen (NVS) Enzymatic Assay for human Matrix Metalloproteinase-13 (MMP13) (AID 2283182)).
Outline: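 Recombinant MMP13 cleaving fluorescent substrate, cell-free, measured 1 h after dosing. Primary duplicate screen at 25 uM; actives tested in concentration-response up to 50 uM; loss of signal relative to DMSO.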
In the case of `O=S(=O)(O)C(F)(F)C(F)(F)C(F)(F)C(F)(F)C(F)(F)C(F)(F)C(F)(F)C(F)(F)F`, the AC50 was 7.53 µM (active) and 43 µM (active).
